“And” between values parts separate entries of the source, which are not always exact repeats. Equal entries are not always repeated. In all, about 5,500 compounds went through this assay and about 2,000 (36%) were called active. Another 18% or so got no clear call; they are omitted. Rule as the data show it: active = normalized growth mostly below about 0.91 (no sharp cut-off); inconclusive = no clear call, values can overlap the other calls; inactive = mostly above about 0.92. This is one part of the list.
Assay: chemical genetic growth profiling, strain panel (AID 1159580);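 also: tested at 20 µM; growth read once vehicle control cultures reached saturation at 30 °C; 1 = growth at the plate median or of vehicle wells; lower values mean less growth of the strain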
Conditions: S. cerevisiae deletion strains, growth OD

Measured: normalized growth

CO[C@H]1CC(O[C@@H]2/C(C)=C/C[C@@H]3C[C@@H](C[C@]4(CC[C@H](C)[C@@H](C5CCCCC5)O4)O3)OC(=O)[C@@H]3C=C(C)/C(=N\O)[C@H]4OC/C(=C\C=C\[C@@H]2C)[C@]43O)O[C@@H](C)C1O (some centres undefined)
active: locus YBR231C, strain swc5, stronger effect = lower value 0.877 | locus YDL185W, strain tfp1, stronger effect = lower value 0.0713 | locus YDR137W, strain rgp1, stronger effect = lower value 0.39 | locus YDR159W, strain sac3, stronger effect = lower value 0.756 | locus YHR079C, strain IRE1, stronger effect = lower value 0.831
0.993 (inactive) and 0.435 (active): locus YHR030C, strain SLT2, stronger effect = lower value
0.882 (inactive) and 0.512 (active): locus YJL095W, strain BCK1, stronger effect = lower value
inactive: locus YAL013W, strain DEP1, stronger effect = lower value 0.956 | locus YAL021C, strain ccr4, stronger effect = lower value 1.09 | locus YAL026C, strain drs2, stronger effect = lower value 1.02 | locus YAL030W, strain snc1, stronger effect = lower value 1.02 | locus YBL061C, strain skt5, stronger effect = lower value 0.989 | locus YBR009C, strain hhf1, stronger effect = lower value 1.03 | locus YBR021W, strain FUR4, stronger effect = lower value 0.952 | locus YBR023C, strain chs3, stronger effect = lower value 0.991 | locus YBR171W, strain sec66, stronger effect = lower value 0.988 | locus YBR229C, strain ROT2, stronger effect = lower value 0.992 | locus YBR279W, strain paf1, stronger effect = lower value 1.01 | locus YCL011C, strain gbp2, stronger effect = lower value 1 | locus YCL016C, strain dcc1, stronger effect = lower value 1.01 | locus YCL029C, strain bik1, stronger effect = lower value 0.984 | locus YCL061C, strain MRC1, stronger effect = lower value 1.02 | locus YCL069W, strain vba3, stronger effect = lower value 1.02 | locus YCR088W, strain abp1, stronger effect = lower value 1.02 | locus YDL005C, strain med2, stronger effect = lower value 1.02 | locus YDL035C, strain GPR1, stronger effect = lower value 0.949 | locus YDL040C, strain nat1, stronger effect = lower value 1.02 | locus YDL074C, strain BRE1, stronger effect = lower value 0.979 | locus YDL101C, strain DUN1, stronger effect = lower value 0.979 | locus YDL134C, strain PPH21, stronger effect = lower value 0.96 | locus YDL192W, strain arf1, stronger effect = lower value 0.989 | locus YDR001C, strain nth1, stronger effect = lower value 1.01 | locus YDR069C, strain doa4, stronger effect = lower value 1 | locus YDR101C, strain arx1, stronger effect = lower value 0.998 | locus YDR150W, strain NUM1, stronger effect = lower value 0.984 | locus YDR162C, strain NBP2, stronger effect = lower value 0.928 | locus YDR195W, strain ref2 0.883 | locus YDR297W, strain sur2, stronger effect = lower value 1.02 | locus YDR318W, strain mcm21, stronger effect = lower value 0.992 | locus YDR334W, strain swr1, stronger effect = lower value 1.02 | locus YDR335W, strain msn5, stronger effect = lower value 0.982 | locus YDR388W, stronger effect = lower value 0.991 | locus YDR392W, strain spt3, stronger effect = lower value 0.979 | locus YDR502C, strain sam2, stronger effect = lower value 0.983 | locus YEL003W, strain gim4, stronger effect = lower value 1.01 | locus YEL037C, strain rad23, stronger effect = lower value 1.02 | locus YEL061C, strain CIN8 (second series), stronger effect = lower value 1.02 | locus YEL061C, strain CIN8, stronger effect = lower value 0.987 | locus YER015W, strain faa2, stronger effect = lower value 0.997 | locus YER016W, strain bim1, stronger effect = lower value 0.989 | locus YER110C, stronger effect = lower value 0.994 | locus YER111C, strain swi4, stronger effect = lower value 1.02 | locus YER155C, strain BEM2 (second series), stronger effect = lower value 1 | locus YER155C, strain BEM2, stronger effect = lower value 1.02 | locus YER167W, strain BCK2, stronger effect = lower value 0.994 | locus YFR010W, strain ubp6, stronger effect = lower value 1.02 | locus YGL078C, strain dbp3, stronger effect = lower value 0.975 | locus YGL086W, strain mad1, stronger effect = lower value 1.01 | locus YGL167C, strain pmr1, stronger effect = lower value 1.01 | locus YGL173C, strain kem1, stronger effect = lower value 1.02 | locus YGL227W, strain vid30, stronger effect = lower value 1.03 | locus YGL240W, strain doc1, stronger effect = lower value 1.1 | locus YGL248W, strain PDE1, stronger effect = lower value 1 | locus YGL253W, strain hxk2, stronger effect = lower value 1.01 | locus YGR135W, strain pre9, stronger effect = lower value 0.974 | locus YGR252W, strain gcn5, stronger effect = lower value 1.06 | locus YHR013C, strain ard1, stronger effect = lower value 0.861 | locus YHR027C, strain rpn1, stronger effect = lower value 0.994 | locus YHR079C, strain IRE1 (second series), stronger effect = lower value 0.988 | locus YHR094C, strain hxt1, stronger effect = lower value 1 | locus YHR129C, strain ARP1, stronger effect = lower value 0.99 | locus YHR142W, strain chs7, stronger effect = lower value 1.01 | locus YHR200W, strain rpn10, stronger effect = lower value 0.988 | locus YIL066C, strain RNR3, stronger effect = lower value 0.984 | locus YIL073C, strain SPO22, stronger effect = lower value 0.801 | locus YIL125W, strain kgd1, stronger effect = lower value 0.992 | locus YIR030C, strain dcg1, stronger effect = lower value 1 | locus YJL092W, strain hpr5, stronger effect = lower value 1.02 | locus YJL095W, strain BCK1 (second series), stronger effect = lower value 1.02 | locus YJL115W, strain asf1, stronger effect = lower value 1.04 | locus YJL129C, strain trk1, stronger effect = lower value 0.901 | locus YJL134W, strain LCB3, stronger effect = lower value 0.984 | locus YJL154C, strain vps35, stronger effect = lower value 1.02 | locus YJL164C, strain tpk1, stronger effect = lower value 1.01 | locus YJL166W, strain qcr8, stronger effect = lower value 1.02 | locus YJL168C, strain set2, stronger effect = lower value 0.997 | locus YJL187C, strain SWE1 (second series), stronger effect = lower value 0.99 | locus YJL187C, strain SWE1, stronger effect = lower value 1.01 | locus YJR043C, strain POL32, stronger effect = lower value 0.977

From PubChem BioAssay AID1159580 (chemical genetic matrix, 2015)
